Source: publication PMC12214610

The substances below were run against Heat shock cognate 71 kDa protein (UniProt P11142).
Heat shock cognate 71 kDa protein, sequence (P11142 whole entry): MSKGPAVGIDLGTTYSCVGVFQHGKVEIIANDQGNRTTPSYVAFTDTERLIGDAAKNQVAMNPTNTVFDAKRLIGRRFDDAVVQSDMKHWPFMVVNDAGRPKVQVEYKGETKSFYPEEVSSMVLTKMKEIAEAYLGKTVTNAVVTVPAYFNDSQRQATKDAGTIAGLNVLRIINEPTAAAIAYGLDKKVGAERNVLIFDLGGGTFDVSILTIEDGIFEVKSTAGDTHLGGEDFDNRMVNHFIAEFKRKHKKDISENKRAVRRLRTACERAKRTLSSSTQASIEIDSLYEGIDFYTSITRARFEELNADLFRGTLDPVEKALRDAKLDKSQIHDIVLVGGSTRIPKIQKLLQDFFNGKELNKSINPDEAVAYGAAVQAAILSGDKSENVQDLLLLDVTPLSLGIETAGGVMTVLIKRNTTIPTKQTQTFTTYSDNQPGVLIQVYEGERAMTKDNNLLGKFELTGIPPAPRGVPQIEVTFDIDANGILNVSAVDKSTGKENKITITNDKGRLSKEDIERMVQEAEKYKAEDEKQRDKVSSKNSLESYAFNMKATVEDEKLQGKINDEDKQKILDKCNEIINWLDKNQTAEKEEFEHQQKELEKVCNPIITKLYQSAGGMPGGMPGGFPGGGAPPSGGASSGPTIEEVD

Glyceraldehyde-3-phosphate dehydrogenase, P04406, sequence (P04406 whole entry): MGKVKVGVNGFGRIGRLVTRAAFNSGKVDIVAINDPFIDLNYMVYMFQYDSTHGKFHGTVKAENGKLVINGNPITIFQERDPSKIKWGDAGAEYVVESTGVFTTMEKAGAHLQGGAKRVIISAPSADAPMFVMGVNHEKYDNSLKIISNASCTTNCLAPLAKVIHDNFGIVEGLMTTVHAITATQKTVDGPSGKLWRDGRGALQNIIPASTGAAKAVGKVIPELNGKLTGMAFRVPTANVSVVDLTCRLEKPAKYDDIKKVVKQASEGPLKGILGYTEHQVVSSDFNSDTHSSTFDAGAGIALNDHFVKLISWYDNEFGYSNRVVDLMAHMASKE

Listed as a hit, yes:
Heat shock 70 kDa protein 4L, O95757
Thioredoxin, P10599
Glyceraldehyde-3-phosphate dehydrogenase, P04406
